Data taken from the supplement of paper PMC6555819.

How the values were obtained:
Experiment in all cases: PBM binding z-score (relative to random genomic background probes); higher = stronger binding; sequences stand for … in GC…GCGATTGACAGCGTAGAATGAAGG
[1] = tested on: RARb homodimer (NR concentration 270 nM)
Summary of the method: (§1)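 On custom Agilent 4×180K arrays, double-stranded probes with 34-nt variable regions carried direct-repeat seeds, single-nucleotide variants, half-site ablations or random human genomic background. Ligand-free nuclear receptor dimers were applied for 1 h, and binding was read with antibodies against each partner (one per run). Binding z-scores come from regression-normalized fluorescence, with the random background probes as reference.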

[2] = tested on: RARg:RXRa (NR concentration 270 nM, RXRa partner concentration 90 nM)
Summary of the method: as §1

[3] = tested on: RARg homodimer (NR concentration 270 nM)
Summary of the method: as §1

[4] = tested on: RXRa DBDmut IVT, anti-RXR (DBD mutation: RXRa K156A/R161A, NR concentration 90 nM)
Summary of the method: as §1

[5] = tested on: RXRa homodimer (NR concentration 180 nM)
Summary of the method: as §1

[6] = tested on: THRa:RXRa (NR concentration 90 nM, RXRa partner concentration 90 nM)
Summary of the method: as §1

[7] = tested on: THRa homodimer (NR concentration 90 nM)
Summary of the method: as §1

[8] = tested on: VDR homodimer (NR concentration 270 nM)
Summary of the method: as §1

Sequence | PBM binding z-score [1] | PBM binding z-score [2] | PBM binding z-score [3] | PBM binding z-score [4] | PBM binding z-score [5] | PBM binding z-score [6] | PBM binding z-score [7] | PBM binding z-score [8]
AGTATTAGTTGACTTAGGGCAACCGATACGACGC | 1.29 | 0.595 | 1.02 | 0.0389 | 0.49 | 1.53 | 0.518 | 0.538
ATATGTAGGTGACATCCGGGTCATTCAGGCTATG | 2.79 | 3.31 | 1.95 | 0.715 | 3.03 | 3.53 | 2.11 | 2.66
CCTACTGTGCCAAAAAGGTCATTGATGCCGATAA | 4.41 | 4.52 | 3.97 | 1.73 | 4.42 | 3.26 | 1.48 | 3.38
CAAACTAGGTCACCGGTAGGTCAAAGTCCGCATG | 4.94 | 7.11 | 6.27 | 1.7 | 4.82 | 4.3 | 2.8 | 2.2
CGAACTAGGCCAAGGACAGTGAATCTCCGCACGC | 0.591 | -0.0156 | 0.663 | 0.163 | -0.0922 | 1.35 | 0.94 | -0.0931
GCTCGGAGGACAAGGTCATAGCTTTGTCCGTAGA | 3.41 | 4.23 | 3.99 | 1.8 | 4.34 | 3.56 | 2.14 | 2.26
CCGAGTAGGTTATGCGGCATTCAGGCAACGGTGA | 0.275 | 0.0373 | -0.0255 | -0.0566 | 0.274 | -0.034 | 0.263 | -0.167
